System: Vero E6 infected with SARS-CoV-2
Assay: inhibition of SARS-CoV-2 cytopathic effect; higher = more antiviral protection, active = above 15
Details: 48 h

Measured: inhibition of SARS-CoV-2 cytopathic effect

CCOC(=O)c1ccc(-c2ccc(OC(=O)N(C)Cc3cccc(-c4ccncc4)c3)cc2)cc1
inactive: 1 nM 2.8% | 8.33 nM -0.08% | 100 nM 3.06% | 833.33 nM 4.52% | 10000 nM 4.58%

CCCCCCCCCCC(O)C1C=CC2C(=O)N(c3ccccc3)C(=O)C2N1Nc1ccc([N+](=O)[O-])cc1 (stereo not given)
inactive: 1 nM 0.91% | 8.33 nM 0.89% | 100 nM 1.56% | 833.33 nM 4.49% | 10000 nM 8.83%

Cc1nccn1CC1CCc2c(c3ccccc3n2C)C1=O (stereo not given) [ondansetron]
inactive: 1 nM 3.14% | 8.33 nM 0.05% | 100 nM -1.38% | 833.33 nM -1.32% | 10000 nM 3.44%

CCCCCCCCCCOc1cc2c(O)c(C(=O)OCC)cnc2cc1OCC [decoquinate]
inactive: 1 nM -0.9% | 8.33 nM -0.75% | 100 nM -1.59% | 833.33 nM -0.59% | 10000 nM 2.03%

O=C1C(=C(O)/C=C/c2ccc(O)cc2)C(=O)[C@@](O)([C@@H]2O[C@H](CO)[C@@H](O)[C@H](O)[C@H]2O)C(=O)[C@H]1[C@@H]1O[C@H](CO)[C@@H](O)[C@H](O)[C@H]1O
inactive: 1 nM 0.73% | 8.33 nM -1.02% | 100 nM -0.24% | 833.33 nM -0.74% | 10000 nM -2.44%

COc1ccc(S(=O)(=O)N2c3ccc(Cl)cc3[C@](O)(c3ccccc3Cl)[C@@H]2C(=O)N2CCC[C@H]2C(N)=O)cc1OC [relcovaptan]
inactive: 1 nM -0.27% | 8.33 nM -0.84% | 100 nM 0.53% | 833.33 nM 1.63% | 10000 nM 2.72%

CS(=O)(=O)c1ccc([C@@H](O)[C@@H](CO)NC(=O)C(Cl)Cl)cc1 [thiamphenicol]
inactive: 1 nM -1.6% | 8.33 nM -2.5% | 100 nM -3.22% | 833.33 nM -3.59% | 10000 nM -2.23%

O=C(NC1CCNCC1)c1n[nH]cc1NC(=O)c1c(Cl)cccc1Cl
inactive: 1 nM -0.55% | 8.33 nM -2.6% | 100 nM -1.5% | 833.33 nM -1.53% | 10000 nM 2.5%

Cc1cc(=O)oc2c(C=O)c(O)ccc12
inactive: 1 nM 0.13% | 8.33 nM 2.74% | 100 nM 1.64% | 833.33 nM 2.83% | 10000 nM 6.12%

CN(C)Cc1cccc(N/C(=C2\C(=O)Nc3cc(C(N)=O)ccc32)c2ccccc2)c1
inactive: 1 nM -2.86% | 8.33 nM 2.55% | 100 nM 0.04% | 833.33 nM 2.08% | 10000 nM 2.55%

CCC[S+]([O-])c1ccc2[nH]c(NC(=O)OC)nc2c1 (stereo not given) [albendazole-oxide]
inactive: 1 nM 3.02% | 8.33 nM 2.02% | 100 nM 0.87% | 833.33 nM 1.7% | 10000 nM 0.07%

O=C(O)CCc1ccc(NCc2cccc3c2CCCN3CCOc2ccccc2)cc1F
inactive: 1 nM 2.94% | 8.33 nM 4.34% | 100 nM -0.81% | 833.33 nM 1.53% | 10000 nM 0.9%

CC(=O)CC(=O)O [lithium-acetoacetate]
inactive: 1 nM -0.56% | 8.33 nM -0.05% | 100 nM 1.48% | 833.33 nM 1.82% | 10000 nM 0.27%

COc1cccc(CCc2ccccc2OCC(CN(C)C)OC(=O)CCC(=O)O)c1 (stereo not given) [sarpogrelate]
inactive: 1 nM -0.45% | 8.33 nM -1.71% | 100 nM -2.81% | 833.33 nM -0.22% | 10000 nM -1.72%

COCCOc1ccc(N2CCN(CCn3ncc4c3nc(N)n3nc(-c5ccco5)nc43)CC2)cc1 [preladenant]
inactive: 1 nM 1.43% | 8.33 nM 0.62% | 100 nM 3.21% | 833.33 nM 0.67% | 10000 nM 2.45%

C=CCN1CC[C@]2(C)c3cc(O)ccc3C[C@H]1[C@H]2C
inactive: 1 nM 1.28% | 8.33 nM 1.94% | 100 nM -1.86% | 833.33 nM 0.86% | 10000 nM 1.02%

Cc1[nH]c2ccccc2c1CCNCc1ccc(/C=C/C(=O)NO)cc1 [panobinostat]
inactive: 1 nM -1% | 8.33 nM -0.99% | 100 nM -7.01% | 833.33 nM -13.3% | 10000 nM -14.4%

COc1ccc(-c2cc(=O)c3c(OC)c(OC)c(OC)c(OC)c3o2)cc1OC [nobiletin]
inactive: 1 nM -1.63% | 8.33 nM -2.18% | 100 nM -7.44% | 833.33 nM -2.1% | 10000 nM -0.29%

— the supplement of paper PMC13380429
